# Assay outcomes deposited in PubChem by National Center for Advancing Translational Sciences (NCATS).
# ALDH1A1 inh: qHTS Assay for Inhibitors of Aldehyde Dehydrogenase 1 (ALDH1A1); Purified ALDH1A1, NADH fluorescence, propionaldehyde substrate; Aldehyde dehydrogenase 1A1 (Homo sapiens), P00352; 220,000 tested, 7.3% active; Potency, µM (top dose mostly 75.3 µM), for the others: top-dose activity, negative = inhibition, usual class: inhibitors;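 further: potency means the concentration at half of the fitted maximal effect; plate controls were no enzyme wells and a reference inhibitor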
# Target sequence (P00352 whole entry, looked up): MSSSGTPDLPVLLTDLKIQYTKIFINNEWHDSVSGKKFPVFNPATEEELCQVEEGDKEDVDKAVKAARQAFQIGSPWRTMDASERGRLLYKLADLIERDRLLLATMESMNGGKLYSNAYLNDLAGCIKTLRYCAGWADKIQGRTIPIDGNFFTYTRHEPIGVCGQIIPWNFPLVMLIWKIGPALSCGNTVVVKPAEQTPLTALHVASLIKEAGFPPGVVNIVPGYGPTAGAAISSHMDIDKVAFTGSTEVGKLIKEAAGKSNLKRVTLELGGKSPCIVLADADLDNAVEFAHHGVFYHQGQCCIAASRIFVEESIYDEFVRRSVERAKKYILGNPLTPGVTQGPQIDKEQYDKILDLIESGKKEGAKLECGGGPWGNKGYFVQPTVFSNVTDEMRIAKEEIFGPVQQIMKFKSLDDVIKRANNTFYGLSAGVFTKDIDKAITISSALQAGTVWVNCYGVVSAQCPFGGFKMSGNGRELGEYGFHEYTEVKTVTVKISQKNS
# PNC inhibitor: High Content Assay for Compounds that inhibit the Assembly of the Perinucleolar Compartment. activity change (PNC), negative = inhibition, % at 10 µM. AID 2417, 2010. PC3M PTB-GFP, PNC prevalence imaging, 16 h; active compounds read low. 140,000 tested, 3.1% active;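 active means readout at or below -70, meaning at least 70% loss of cells showing the perinucleolar compartment, a nuclear body marking cancer cells; inconclusive means readout between -30 and a set limit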;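 further: plate controls were DMSO wells for no effect and camptothecin positive control wells for full effect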
#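 PC3M cells stably expressing PTB-GFP, 750–1000 cells/well, treated 16 h at 37 °C with compound (23 nl of library stock), in duplicate. After paraformaldehyde fixation and Hoechst stain, imaged at 20x; PNC prevalence scored by image analysis.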
# HPGD inh: qHTS Assay for Inhibitors of HPGD (15-Hydroxyprostaglandin Dehydrogenase); 15-hydroxyprostaglandin dehydrogenase [NAD(+)] (Homo sapiens), P15428; purified HPGD, NADH fluorescence kinetic, PGE2 substrate; Potency, µM, without a hit: at the highest dose activity change, negative = inhibition, hits mostly inhibitors; 150,000 tested, 4.3% active; AID 894, 2007; further: potency means the concentration at half of the fitted maximal effect
#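 NADH formation kinetics: reaction with 30 uM PGE2 and 1 mM NAD+ (final), 20 nM enzyme, Tris-HCl pH 8 with Tween 20, after 15 min compound preincubation at room temperature. Fluorescence change, last versus first of five reads.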
# The depositor's hits bear a star; ? = inconclusive; / = no result given; [ ] = another dose, or the depositor's remark. A selection: hits, their analogues and other compounds. The true share with any hit is near 11%. Unless noted, the call rests on the fitted dose curve; in most records, active means well fitted inhibition curve with a large enough effect (not every such curve was filed as active); inconclusive means small, poorly fitted or top-dose-only effect, or another doubt; inactive means no such curve, though single readings can be large or run the other way. Unless noted, on the % scale 0 is the no-effect control and ±100 the full control effect.
SMILES,ALDH1A1 inh,PNC inhibitor,HPGD inh
Nc1cccnc1Sc1cc(Cl)c(Cl)cc1Cl,?,8,-16%
Nc1ccc2c3c(cccc13)C(=O)N(c1ccccc1)C2=O,28µM*,/,/
COc1ccc(N2C(=O)CC(Sc3nccc(C)n3)C2=O)cc1 (stereo not drawn),22µM*,28,-2%
CC(=O)OC[C@H]1O[C@@H](O/N=C(\C)CCN2CCc3nc(-c4ccccc4)c(-c4ccccc4)cc3C2)[C@H](OC(C)=O)[C@@H](OC(C)=O)[C@H]1OC(C)=O,-1%[13.5 µM],/,/
COc1cc(C(F)(F)F)c(C(=O)NCc2cccc(Cl)c2)cn1,-8%,/,/
O=C(NCc1ccco1)c1nc2c(nnn2Cc2ccccc2Cl)c(=O)[nH]1,-1%,2,14µM*
Cc1cc(C)nc(SCC(=O)OCN2C(=O)c3ccccc3C2=O)n1,10µM*,?,-14%
C[C@@H](C(=O)Nc1ccc2ccccc2c1)[C@H]1C[C@]1(C)[C@H](NC(=O)Oc1ccc(F)cc1)c1ccccc1,?,/,-7%
CN(C)CCCn1c(SCC(=O)N2c3ccccc3Sc3ccccc32)nc2ccccc2c1=O,-9%,?,/
CS(=O)(=O)Nc1cccc(-c2nc(NCCN3CCOCC3)c3ccccc3n2)c1,-1%,/,-7%
COc1ccccc1OCCC(=O)OCC(=O)Nc1ccc(Br)cc1F,-15%,/,/
Cn1c(=O)n(C)c2cc(C(=O)c3ccccc3)ccc21,7.9µM*,8,-14%
O=C(CN1C(=O)NC2(CCCCCCC2)C1=O)N1CCN(C(=O)c2ccco2)CC1,11µM*,-18,1%
CCCNC(=O)/C=C/c1ccc(C(C)C)cc1,?,27,-20%
NC(=S)Nc1cccc(F)c1,1%,/,/
CC(=C\c1ccco1)/C=C(\C#N)C(=O)NCCc1c[nH]c2ccccc12,?,1,/
O=[N+]([O-])c1c(NCc2ccccc2)cc(N2CCc3ccccc3C2)c2nonc12,-9%,-16,-24%
CCCCCCCC#Cc1ccccc1C(NC(=O)OC)C(C(=O)OC)C(=O)OC (stereo not drawn),12%[13.5 µM],/,/
N#Cc1c(-c2ccccc2Cl)cc(C2CC2)nc1N,-3%,-11,/
O=C(CSc1ncnc2ccccc12)Nc1ccc2c(c1)OCO2,11µM*,40,-7%
Nc1nnc(N2CCCCCC2)s1,4%,10,-12%
O=[n+]1c2c(n([O-])c3cc(Br)ccc31)CCCC2,-6%,-27,-10%
COc1ccc(/C=C2\CN(Cc3ccccc3)C/C(=C\c3ccc(OC)cc3OC)C2=O)c(OC)c1,18µM*,18,-14%
O=C1c2ccccc2C(=O)N1OCc1cccc(Cl)c1,-1%,67,-2%
CC(=O)N1CCC[C@@]2(CCN(c3ccncc3)C2)C1,-5%,/,-1%
SMILES,ALDH1A1 inh,PNC inhibitor,HPGD inh
O=C(c1cnccn1)N1CCC2(CC1)CN(c1ccncc1)C2,-2%,/,-10%
O=S(=O)(c1ccc(Cl)cc1)N1CCCC1c1nc2ccccc2s1 (stereo not drawn),0%,6,-2%
COC(=O)NC(c1cccc(C)c1)C(C(C)=O)C(=O)OC (stereo not drawn),7%[13.5 µM],/,/
FC(F)(F)c1cccc(NC(=S)NCc2ccccn2)c1,?,1,-6%
CC1CCN(CCOc2ccccc2-c2ccccc2)CC1,?,-105*,6%
COc1ccc(C2C(C(=O)N3CC(C)CC(C)C3)c3ccccc3C(=O)N2C)cc1 (stereo not drawn),-1%,103,-7%
COc1cccc(CNC(=O)CCC2CCCN(C(=O)CCn3cncn3)C2)c1 (stereo not drawn),-6%,/,/
O=C(N/N=C/c1ccc[nH]1)c1cc(-c2cccs2)nc2ccccc12,16µM*,/,/
O=C(CCc1nc(-c2ccccc2F)no1)NC1CCCCCC1,-11%,?,28µM*
COc1ccccc1/C=C/C(=O)c1ccccc1,-7%,/,/
CC12CCC(C/C1=N\N=C1\NC(=O)/C(=C\c3ccc(Cl)cc3)S1)C2(C)C (stereo not drawn),16%,-25,-16%
COc1cc2c(cc1OC)-c1nnnn1C(C)(C)C2,?,17,-10%
Cc1ccc2occ(/C=N/O)c(=O)c2c1,?,12,-18%
C=CCN1c2ccccc2[C@]23C[C@@H](C(=O)OC)N(S(=O)(=O)c4cccs4)C2=NC(C(=O)OC)=C(C(=O)OC)[C@H]13,12%[13.5 µM],/,2%
COc1ccccc1NC(=O)CN1C(=O)C(C)SC(C)C1=O (stereo not drawn),9%,-99*,-3%
COC(CNC(=O)c1ccc(N2CCc3ccccc32)c([N+](=O)[O-])c1)OC,?,13,-26%
O=S(=O)(Nc1ccc2cn[nH]c2c1)c1ccc(Cl)s1,-2%,/,/
Cc1nc2ccccc2c(=O)n1NC(=O)c1ccc([N+](=O)[O-])cc1,2%,/,/
Cc1cccc(N/C=C(\[N+](=O)[O-])S(=O)(=O)c2ccccc2)c1,2%,/,/
Cc1ccc2nc(-c3ccc(NC(=O)CN4C(=O)c5ccccc5C4=O)cc3)sc2c1,?,23,?
CCc1cc2ccc(C)cc2nc1SCC(=O)N1CCN(C(=O)c2ccco2)CC1,10µM*,20,?
Fc1cccc(Oc2nc3ccccc3n3cccc23)c1,?,6,?
N#CC1=C(N)NC(SCc2ccccc2)=C(C#N)C12CCCCC2,13µM*,19,-27%
O=C(NN1C(=O)c2ccc3c4c(ccc(c24)C1=O)CC3)c1ccc(Br)cc1,?,57,?
CCOC(=O)/C=C/C(=O)OCC(=O)Nc1ccc(C)cc1,-3%,/,/
SMILES,ALDH1A1 inh,PNC inhibitor,HPGD inh
Cc1cc(C(=O)Oc2ccccc2C(=O)O)c(C)o1,2%,-100*,-5%
CCC(C(=O)NN1C(=O)c2ccccc2C1=O)c1ccccc1 (stereo not drawn),-2%,/,/
O=C(N/N=C/c1ccc[nH]1)c1ccc(COc2cccc3cccnc23)cc1,-15%,/,/
CCCCOc1ccc(NC(=O)Nc2nnc(C)s2)cc1,11%,/,/
COc1cccc(OC)c1C(=O)NC(=S)Nc1ccc2oc(=O)ccc2c1,?,-23,-8%
COC(=O)CCC(=O)Nc1cccc(Cl)c1,10%,?,-6%
CCOC(=O)C1(CCc2ccccc2)CCN(C(=O)c2cc(C)nc(C)n2)CC1,-10%,/,/
COc1ccc2[nH]c3c(=O)n(CCCCC(=O)N4CCCC4)c(=S)[nH]c3c2c1,-7%,?,4.5µM*
CCOc1ccc(S(=O)(=O)NN2Cc3ccccc3C2=N)cc1,8%,/,/
O=C(NC(c1ccccc1)c1ccccn1)c1cccc([N+](=O)[O-])c1 (stereo not drawn),14µM*,/,/
CC(=NCC1CCNCC1)C1=C(O)CC(C)(C)CC1=O,-2%,-13,2%
CC1CCN(c2cc(C#N)c(C#N)cc2[N+](=O)[O-])CC1,6%,24,-7%
Nc1c(C(=O)NCc2ccco2)nnn1Cc1ccccc1,-3%,35,-6%
Fc1ccc(Nc2nc(-c3cccnc3)nc3ccccc23)cc1,3%,/,?
Cc1onc(-c2ccccc2Cl)c1C(=O)Nc1cccnc1,22µM*,?,-14%
O=[N+]([O-])c1ccc(/C=N/N/C(=N/c2ccccn2)c2ccccn2)cc1,?,-29,28µM*
